# Results taken from PubChem BioAssay (Tox21).
# A number with no mark means an inactive call. Records with an inconclusive call do not appear. Where a call stands in place of a potency, no number is given. The source made the active and inactive calls. Unless noted, calls follow the shape of the dose curve; as a rule, active = well fitted curve in the direction sought with a large enough effect in the repeat runs; inconclusive = weak or mixed curves; inactive = no such curve, though single readings can be large; an effect the other way counts as inactive or inconclusive.
# Key:
# [1] = Human pregnane X receptor (PXR) small molecule agonists, qHTS cell viability counter screen (AID 1346977); also: nearly all actives have a fitted effect of over 50% in size; also: potency is read from the fitted curve at half-maximal effect
# Method in brief: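 Same-well viability read: CellTiter-Fluor added after 23 hr compound exposure, fluorescence measured 1 hr later. Cells were PXR-Luc HepG2 seeded at 2,000/well in 5% charcoal-stripped FBS medium, rested 5 hr before dosing at 37 C.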
# [2] = Caspase-3/7 induction in HepG2 cells by small molecules, qHTS assay (AID 1346978); also: nearly all actives have a fitted effect of over 15% in size
# Method in brief: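 Wild-type HepG2 cells, 2,000/well, settled 5 hr at 37 C and 5% CO2, then compound-treated for 17 hr; caspase-3/7 activity read by luminescent Caspase-Glo 3/7 after 30 min at room temperature.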
# [3] = Caspase-3/7 induction in CHO-K1 cells by small molecules, qHTS cell viability counter screen (AID 1346979); also: nearly all actives have a fitted effect of over 35% in size; also: potency is read from the fitted curve at half-maximal effect
# Method in brief: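 Cytotoxicity counter screen: CellTiter-Fluor added to compound-treated wild-type CHO-K1 cells at 16 h (37C, 5% CO2), fluorescence measured 1 h later; same wells as caspase-3/7 measurement.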
# [4] = Caspase-3/7 induction in CHO-K1 cells by small molecules, qHTS assay (AID 1346980); also: nearly all actives have a fitted effect of over 15% in size
# Method in brief: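 Wild-type CHO-K1 cells exposed to compounds for 17hr at 37 C, 5% CO2. Caspase-3/7 activity then measured by Caspase-Glo 3/7 luminescence after 30min at room temperature.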
# [5] = Caspase-3/7 induction in HepG2 cells by small molecules, qHTS cell viability counter screen (AID 1346981); also: series mostly up to about 92 µM; nearly all actives have a fitted effect of over 30% in size
# Method in brief: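 Viability determined by CellTiter-Fluor fluorescence in HepG2 wells also used for the luminescent Caspase-Glo 3/7 read. Compounds were present for 16 hr at 37 C, 5% CO2 before reagent addition.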
# [6] = biological target: Nuclear receptor subfamily 1 group I member 2 (Homo sapiens) (UniProt O75469); experiment: Human pregnane X receptor (PXR) small molecule agonists, qHTS assay (AID 1346982); also: nearly all actives have a fitted effect of over 35% in size; also: potency is read from the fitted curve at half-maximal effect
# Chain of Nuclear receptor subfamily 1 group I member 2 (Homo sapiens) (O75469 whole entry, looked up): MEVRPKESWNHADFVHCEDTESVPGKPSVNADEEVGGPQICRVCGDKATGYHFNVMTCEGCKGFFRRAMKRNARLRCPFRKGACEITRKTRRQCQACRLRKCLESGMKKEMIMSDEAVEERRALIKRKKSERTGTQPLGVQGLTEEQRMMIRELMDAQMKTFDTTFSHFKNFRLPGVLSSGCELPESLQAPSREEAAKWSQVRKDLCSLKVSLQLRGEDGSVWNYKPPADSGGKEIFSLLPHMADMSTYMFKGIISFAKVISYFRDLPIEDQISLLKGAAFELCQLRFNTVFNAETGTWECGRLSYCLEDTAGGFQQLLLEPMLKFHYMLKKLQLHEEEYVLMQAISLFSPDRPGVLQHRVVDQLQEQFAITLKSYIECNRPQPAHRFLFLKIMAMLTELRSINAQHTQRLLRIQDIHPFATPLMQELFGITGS
# Method in brief: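 Compound-induced hPXR transactivation of a CYP3A4 luciferase reporter was scored in HepG2 PXR-Luc cells over 24 hr at 37 C, 5% CO2, by luminescence.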
# [7] = biological target: Acetylcholinesterase (Homo sapiens) (UniProt P22303); experiment: Acetylcholinesterase (AChE) small molecule antagonists: colormetric cell-based qHTS assay (AID 1347395; calls by dose curve; also: nearly all actives have a fitted effect of over 30% in size; also: potency is read from the fitted curve at half-maximal effect)
# Chain of Acetylcholinesterase (Homo sapiens) (P22303 whole entry, looked up): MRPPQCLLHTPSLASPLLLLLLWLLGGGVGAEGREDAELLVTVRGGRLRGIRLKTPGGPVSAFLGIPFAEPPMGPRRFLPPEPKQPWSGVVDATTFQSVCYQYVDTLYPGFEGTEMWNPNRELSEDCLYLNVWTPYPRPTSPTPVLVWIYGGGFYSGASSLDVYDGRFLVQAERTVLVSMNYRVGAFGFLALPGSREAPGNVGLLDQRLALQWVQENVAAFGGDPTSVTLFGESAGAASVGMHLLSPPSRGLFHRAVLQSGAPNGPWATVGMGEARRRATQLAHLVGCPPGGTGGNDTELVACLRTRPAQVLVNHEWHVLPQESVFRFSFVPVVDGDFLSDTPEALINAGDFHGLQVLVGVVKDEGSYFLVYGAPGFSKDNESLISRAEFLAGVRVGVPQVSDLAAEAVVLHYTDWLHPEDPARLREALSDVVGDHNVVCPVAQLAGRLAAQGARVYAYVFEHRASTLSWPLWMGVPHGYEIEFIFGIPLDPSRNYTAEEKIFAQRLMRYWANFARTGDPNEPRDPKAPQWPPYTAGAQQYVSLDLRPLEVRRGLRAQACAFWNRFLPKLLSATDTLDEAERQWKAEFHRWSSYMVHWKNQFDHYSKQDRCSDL
# Method in brief: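 Colorimetric readout: DTNB quantifies thiocholine from acetylthiocholine hydrolysed by endogenous AChE of SH-SY5Y cells (2,000/well, plated overnight). Compound pretreatment 30 min, substrate incubation 90 min, both 37 C.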
# [8] = biological target: Acetylcholinesterase (Homo sapiens) (UniProt P22303); experiment: Acetylcholinesterase (AChE) small molecule antagonists: enzyme-based qHTS assay (AID 1347397; calls by dose curve; also: nearly all actives have a fitted effect of over 55% in size; also: potency is read from the fitted curve at half-maximal effect); settings: Potency: AChE enzyme activity inhibition
# Method in brief: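 Enzyme inhibition was scored from DTNB-detected thiocholine formed by recombinant human AChE acting on acetylthiocholine. The 30 min compound preincubation and 10 min substrate reaction were both run at room temperature, with DMSO as vehicle control.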
# [9] = biological target: Acetylcholinesterase (Homo sapiens) (UniProt P22303); experiment: Acetylcholinesterase (AChE) small molecule antagonists: enzyme-based qHTS assay with human liver microsomes (AID 1347399; calls by dose curve; also: nearly all actives have a fitted effect of over 60% in size; also: potency is read from the fitted curve at half-maximal effect); settings: Potency: qHTS inhibition
# Method in brief: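 Recombinant human AChE (50 mU/mL in the enzyme mix) and human liver microsomes (0.25 mg/mL final) were preincubated with compound and NADPH (0.25 mg/mL final) for 30 min at 37 C. Acetylthiocholine/DTNB was then added; thiocholine was read colorimetrically after 10 min at room temperature.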
# [10] = biological target: Cytochrome P450 2D6 (Homo sapiens) (UniProt P10635); experiment: Cytochrome P450 Family 2 Subfamily D Member 6 (CYP2D6) small molecule antagonists: luciferase reporter qHTS assay (AID 1671196); also: nearly all actives have a fitted effect of over 50% in size; also: potency is read from the fitted curve at half-maximal effect
# Chain of Cytochrome P450 2D6 (Homo sapiens) (P10635 whole entry, looked up): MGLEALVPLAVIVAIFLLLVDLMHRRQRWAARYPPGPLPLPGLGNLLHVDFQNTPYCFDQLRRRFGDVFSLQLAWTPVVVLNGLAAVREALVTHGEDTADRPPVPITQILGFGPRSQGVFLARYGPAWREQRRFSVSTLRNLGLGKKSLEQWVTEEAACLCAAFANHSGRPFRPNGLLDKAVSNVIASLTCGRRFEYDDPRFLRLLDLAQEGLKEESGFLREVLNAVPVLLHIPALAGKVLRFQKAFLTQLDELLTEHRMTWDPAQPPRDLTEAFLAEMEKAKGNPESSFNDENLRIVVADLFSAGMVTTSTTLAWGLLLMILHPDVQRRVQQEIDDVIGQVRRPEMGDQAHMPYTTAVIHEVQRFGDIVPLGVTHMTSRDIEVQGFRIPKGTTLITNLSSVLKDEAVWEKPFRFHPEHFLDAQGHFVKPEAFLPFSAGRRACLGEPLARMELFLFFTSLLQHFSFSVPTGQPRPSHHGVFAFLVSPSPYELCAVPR
# Method in brief: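 Each well received CYP2D6 with its proluciferin substrate and chemical, sat 10 min, then got NADPH regeneration solution for 1 h at room temperature. Luminescence in RLU served as the activity measure.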
# [11] = biological target: Cytochrome P450 2C19 (Homo sapiens) (UniProt P33261); experiment: Cytochrome P450 Family 2 Subfamily C Member 19 (CYP2C19) small molecule antagonists: luciferase reporter qHTS assay (AID 1671197); also: nearly all actives have a fitted effect of over 65% in size; also: potency is read from the fitted curve at half-maximal effect
# Chain of Cytochrome P450 2C19 (Homo sapiens) (P33261 whole entry, looked up): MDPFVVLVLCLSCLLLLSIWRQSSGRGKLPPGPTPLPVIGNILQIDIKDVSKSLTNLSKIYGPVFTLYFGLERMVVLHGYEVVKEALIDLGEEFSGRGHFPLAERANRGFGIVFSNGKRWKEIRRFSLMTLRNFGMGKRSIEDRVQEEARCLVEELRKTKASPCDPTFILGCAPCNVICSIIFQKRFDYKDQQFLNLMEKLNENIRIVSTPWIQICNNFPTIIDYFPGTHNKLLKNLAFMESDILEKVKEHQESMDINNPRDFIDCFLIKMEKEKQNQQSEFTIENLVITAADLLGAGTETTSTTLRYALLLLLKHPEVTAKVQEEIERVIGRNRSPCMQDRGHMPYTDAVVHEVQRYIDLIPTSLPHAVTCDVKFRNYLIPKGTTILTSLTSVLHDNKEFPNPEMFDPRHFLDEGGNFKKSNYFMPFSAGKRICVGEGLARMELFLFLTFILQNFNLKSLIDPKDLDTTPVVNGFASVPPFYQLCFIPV
# Method in brief: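 Light output is proportional to CYP2C19 activity: proluciferin substrate is converted to luciferin, then detected by a luciferin detection reagent that also stops the 1 h, 37C NADPH-driven reaction. Ketoconazole serves as positive control.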
# [12] = biological target: Cytochrome P450 1A2 (Homo sapiens) (UniProt P05177); experiment: Cytochrome P450 Family 1 Subfamily A Member 2 (CYP1A2) small molecule antagonists: luciferase reporter qHTS assay (AID 1671199); also: nearly all actives have a fitted effect of over 50% in size; also: potency is read from the fitted curve at half-maximal effect
# Chain of Cytochrome P450 1A2 (Homo sapiens) (P05177 whole entry, looked up): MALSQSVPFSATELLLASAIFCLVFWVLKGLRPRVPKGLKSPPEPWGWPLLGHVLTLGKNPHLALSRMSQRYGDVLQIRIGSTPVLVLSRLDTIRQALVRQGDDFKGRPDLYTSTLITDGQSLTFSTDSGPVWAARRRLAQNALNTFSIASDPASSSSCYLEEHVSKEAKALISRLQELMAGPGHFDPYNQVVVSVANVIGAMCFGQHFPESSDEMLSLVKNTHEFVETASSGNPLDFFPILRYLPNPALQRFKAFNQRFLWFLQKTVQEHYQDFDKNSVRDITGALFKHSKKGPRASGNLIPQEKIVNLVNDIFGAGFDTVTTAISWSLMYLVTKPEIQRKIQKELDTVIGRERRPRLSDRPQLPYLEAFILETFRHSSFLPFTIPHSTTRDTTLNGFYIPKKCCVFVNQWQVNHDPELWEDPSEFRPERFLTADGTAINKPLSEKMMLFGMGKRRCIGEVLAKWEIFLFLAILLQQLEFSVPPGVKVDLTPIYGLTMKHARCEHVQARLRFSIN
# Method in brief: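 Enzymatic CYP1A2 assay, human, luminescent: 10 min compound–enzyme–substrate preincubation, 1 h NADPH-dependent turnover, 20 min detection step, room temperature throughout. Reduced light indicates lower CYP1A2 activity.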
# [13] = biological target: Voltage-gated inwardly rectifying potassium channel KCNH2 (Homo sapiens) (UniProt Q12809); experiment: Human Ether-a-go-go-Related Gene (hERG) channel small molecule antagonists: fluorescence cell-based qHTS assay (AID 1671200); also: nearly all actives have a fitted effect of over 50% in size; also: potency is read from the fitted curve at half-maximal effect
# Chain of Voltage-gated inwardly rectifying potassium channel KCNH2 (Homo sapiens) (Q12809 whole entry, looked up): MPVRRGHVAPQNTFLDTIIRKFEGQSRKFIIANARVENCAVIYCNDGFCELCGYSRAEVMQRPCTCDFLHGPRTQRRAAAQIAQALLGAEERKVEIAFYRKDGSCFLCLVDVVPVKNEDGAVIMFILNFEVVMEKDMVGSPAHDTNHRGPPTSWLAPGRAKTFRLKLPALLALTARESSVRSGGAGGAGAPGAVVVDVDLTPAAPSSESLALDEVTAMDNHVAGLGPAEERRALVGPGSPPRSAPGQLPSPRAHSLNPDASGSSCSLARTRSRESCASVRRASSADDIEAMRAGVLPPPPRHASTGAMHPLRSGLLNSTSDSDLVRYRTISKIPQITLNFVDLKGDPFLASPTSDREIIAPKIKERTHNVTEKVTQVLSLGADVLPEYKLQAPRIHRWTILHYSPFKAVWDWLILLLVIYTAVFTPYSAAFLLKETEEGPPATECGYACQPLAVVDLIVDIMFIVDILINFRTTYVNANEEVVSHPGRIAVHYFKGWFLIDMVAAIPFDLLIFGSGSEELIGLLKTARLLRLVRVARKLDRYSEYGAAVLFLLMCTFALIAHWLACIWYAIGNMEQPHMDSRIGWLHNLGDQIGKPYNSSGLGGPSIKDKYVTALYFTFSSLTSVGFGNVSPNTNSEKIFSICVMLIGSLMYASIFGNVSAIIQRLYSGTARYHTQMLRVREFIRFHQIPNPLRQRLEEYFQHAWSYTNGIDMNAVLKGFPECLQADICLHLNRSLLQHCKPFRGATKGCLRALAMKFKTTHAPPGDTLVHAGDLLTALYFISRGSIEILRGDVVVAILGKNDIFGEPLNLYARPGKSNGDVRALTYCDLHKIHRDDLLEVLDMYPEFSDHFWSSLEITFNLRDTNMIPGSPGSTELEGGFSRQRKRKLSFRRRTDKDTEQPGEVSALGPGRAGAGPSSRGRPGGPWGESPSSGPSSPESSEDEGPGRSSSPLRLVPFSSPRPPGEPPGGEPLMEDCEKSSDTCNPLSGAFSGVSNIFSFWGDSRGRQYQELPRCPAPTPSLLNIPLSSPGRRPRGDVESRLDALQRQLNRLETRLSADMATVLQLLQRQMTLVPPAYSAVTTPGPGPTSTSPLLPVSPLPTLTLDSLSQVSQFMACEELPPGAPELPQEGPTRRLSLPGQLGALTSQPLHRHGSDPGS
# Method in brief: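 Thallium flux as potassium surrogate: FluxOR II dye loaded 1 h at room temperature into hERG-expressing U2OS cells, then stimulus buffer added after 10 min. Kinetic 480 nm excitation/540 nm emission read, 2 min.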
# [14] = biological target: Cytochrome P450 3A4 (Homo sapiens) (UniProt P08684); experiment: Cytochrome P450 Family 3 Subfamily A Member 4 (CYP3A4) small molecule antagonists: luciferase reporter qHTS assay (AID 1671201); also: nearly all actives have a fitted effect of over 50% in size; also: potency is read from the fitted curve at half-maximal effect
# Chain of Cytochrome P450 3A4 (Homo sapiens) (P08684 whole entry, looked up): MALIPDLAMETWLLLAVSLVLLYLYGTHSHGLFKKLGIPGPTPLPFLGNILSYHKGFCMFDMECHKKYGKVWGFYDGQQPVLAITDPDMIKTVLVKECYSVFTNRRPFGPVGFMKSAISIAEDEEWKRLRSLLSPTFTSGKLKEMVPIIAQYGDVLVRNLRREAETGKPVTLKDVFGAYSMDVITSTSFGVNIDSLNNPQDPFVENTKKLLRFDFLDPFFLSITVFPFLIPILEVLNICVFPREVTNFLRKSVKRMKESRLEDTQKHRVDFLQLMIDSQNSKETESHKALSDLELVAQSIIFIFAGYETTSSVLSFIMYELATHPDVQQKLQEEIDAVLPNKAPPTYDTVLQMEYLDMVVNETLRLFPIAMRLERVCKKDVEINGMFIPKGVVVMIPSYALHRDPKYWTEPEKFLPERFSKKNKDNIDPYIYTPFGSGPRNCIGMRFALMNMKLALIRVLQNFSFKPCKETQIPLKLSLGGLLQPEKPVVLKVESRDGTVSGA
# Method in brief: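 Recombinant human CYP3A4 converts a proluciferin substrate to luciferin over 1 h at room temperature after NADPH regeneration solution is added (compound preincubated 10 min); detection reagent stops reaction, luminescence read 20 min later as relative units.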
# [15] = biological target: Cytochrome P450 2C9 (Homo sapiens) (UniProt P11712); experiment: Cytochrome P450 Family 2 Subfamily C Member 9 (CYP2C9) small molecule antagonists: luciferase reporter qHTS assay (AID 1671198); also: nearly all actives have a fitted effect of over 50% in size; also: potency is read from the fitted curve at half-maximal effect
# Chain of Cytochrome P450 2C9 (Homo sapiens) (P11712 whole entry, looked up): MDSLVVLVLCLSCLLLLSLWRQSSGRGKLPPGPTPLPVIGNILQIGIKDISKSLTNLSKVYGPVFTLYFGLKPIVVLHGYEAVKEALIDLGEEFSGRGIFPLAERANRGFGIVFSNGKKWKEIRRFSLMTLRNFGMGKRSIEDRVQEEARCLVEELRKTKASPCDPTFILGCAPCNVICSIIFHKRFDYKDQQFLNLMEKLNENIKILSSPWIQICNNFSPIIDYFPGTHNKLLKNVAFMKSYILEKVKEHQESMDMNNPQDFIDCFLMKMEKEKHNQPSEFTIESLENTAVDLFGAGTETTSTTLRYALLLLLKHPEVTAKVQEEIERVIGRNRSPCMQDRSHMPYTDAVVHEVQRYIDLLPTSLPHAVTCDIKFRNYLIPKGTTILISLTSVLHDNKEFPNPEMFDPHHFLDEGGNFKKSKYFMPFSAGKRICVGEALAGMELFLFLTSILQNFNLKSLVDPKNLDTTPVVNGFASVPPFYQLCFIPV
# Method in brief: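 P450-Glo proluciferin substrate with CYP2C9 enzyme; 10 min RT preincubation, then NADPH regeneration 1 h at 37C; luciferin detection reagent 20 min RT, luminescence in relative luminescence units.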
# [16] = biological target: Acetylcholinesterase (Homo sapiens) (UniProt P22303); experiment: Acetylcholinesterase (AChE) small molecule antagonists: fluorescence cell-based qHTS assay (AID 1347398; calls by dose curve; also: nearly all actives have a fitted effect of over 50% in size; also: potency is read from the fitted curve at half-maximal effect); settings: Potency: AChE activity
# Method in brief: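 Endogenous acetylcholinesterase of SH-SY5Y neuroblastoma cells is measured in situ. After overnight attachment and 30 min compound exposure, cells receive acetylthiocholine and Thiolite Green; fluorescence is read after 40 min at room temperature.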
SMILES,Potency [1],Potency [2],Potency [3],Potency [4],Potency [5],Potency [6],Potency [7],Potency [8],Potency [9],Potency [10],Potency [11],Potency [12],Potency [13],Potency [14],Potency [15],Potency [16]
CCCCOC(=O)c1ccccc1N,inactive,inactive,inactive,inactive,inactive,inactive,inactive,inactive,inactive,inactive,28.4 µM (active),8.99 µM (active),inactive,inactive,,
C[N+](C)=CCl,inactive,inactive,inactive,inactive,inactive,inactive,inactive,inactive,inactive,inactive,,inactive,inactive,inactive,inactive,
COc1cc(OC)nc(Sc2cccc(Cl)c2C(=O)O)n1,inactive,inactive,inactive,inactive,inactive,inactive,inactive,inactive,inactive,,,inactive,inactive,inactive,,inactive
CCSC(=O)N(CC)C1CCCCC1,inactive,inactive,inactive,inactive,inactive,inactive,inactive,inactive,inactive,inactive,,,inactive,,,
O=C(CCN1CC1)OCC(CO)(COC(=O)CCN1CC1)COC(=O)CCN1CC1,inactive,inactive,inactive,inactive,inactive,inactive,inactive,inactive,inactive,inactive,inactive,,inactive,,inactive,
Nc1ccccc1Cl,inactive,inactive,inactive,inactive,inactive,inactive,inactive,inactive,inactive,6.87 µM (active),inactive,,inactive,inactive,inactive,
CCOP(=S)(OCC)Oc1ncn(-c2ccccc2)n1,inactive,inactive,inactive,inactive,inactive,27.3 µM (active),31.7 µM (active),71 µM (active),3.17 µM (active),inactive,,1.78 µM (active),inactive,,0.502 µM (active),
CCCCCCI,inactive,inactive,inactive,inactive,inactive,inactive,inactive,inactive,inactive,inactive,inactive,inactive,inactive,,inactive,
ClC(Cl)Br,inactive,inactive,inactive,inactive,inactive,inactive,inactive,inactive,inactive,inactive,inactive,inactive,inactive,inactive,inactive,
COC(=O)C1=CCCN(C)C1,inactive,inactive,inactive,inactive,inactive,inactive,inactive,inactive,inactive,,,inactive,inactive,inactive,inactive,inactive
CCOP(=O)(OCC)OP(=O)(OCC)OCC,inactive,inactive,inactive,inactive,inactive,inactive,inactive,inactive,inactive,,,,inactive,inactive,inactive,inactive
COC(=O)c1ccccc1S(=O)(=O)NC(=O)N(C)c1nc(C)nc(OC)n1,inactive,inactive,inactive,inactive,inactive,inactive,inactive,inactive,inactive,inactive,,inactive,inactive,inactive,inactive,
OC(Cn1cncn1)(c1ccc(F)cc1)c1ccccc1F (stereo unspecified),inactive,inactive,inactive,inactive,inactive,inactive,inactive,inactive,inactive,35.6 µM (active),2 µM (active),31.7 µM (active),inactive,0.224 µM (active),0.796 µM (active),
Clc1ccccc1N1CCNCC1,inactive,inactive,inactive,inactive,inactive,inactive,inactive,inactive,inactive,9.77 µM (active),inactive,,inactive,,inactive,
CCCSC(=O)N(CCC)CCC,inactive,inactive,inactive,inactive,inactive,inactive,inactive,inactive,inactive,inactive,,inactive,inactive,inactive,inactive,
ClCC(Cl)Cl,inactive,inactive,inactive,inactive,inactive,inactive,36.8 µM (active),inactive,inactive,,inactive,,inactive,,inactive,
N#CCCC#N,inactive,inactive,inactive,inactive,inactive,inactive,inactive,inactive,inactive,inactive,inactive,,inactive,inactive,inactive,
CCC(Cl)[N+](=O)[O-] (stereo unspecified),inactive,inactive,inactive,inactive,inactive,inactive,inactive,inactive,inactive,,inactive,,inactive,inactive,inactive,
CC(C(=O)c1ccccc1)N(C)C (stereo unspecified),inactive,inactive,inactive,inactive,inactive,inactive,inactive,inactive,inactive,,,inactive,inactive,,,

SMILES,Potency [1],Potency [2],Potency [3],Potency [4],Potency [5],Potency [6],Potency [7],Potency [8],Potency [9],Potency [10],Potency [11],Potency [12],Potency [13],Potency [14],Potency [15],Potency [16]
COC(C)(C)C,inactive,inactive,inactive,inactive,inactive,inactive,inactive,inactive,inactive,inactive,inactive,,inactive,inactive,inactive,
CC1(C)CON(Cc2ccccc2Cl)C1=O,inactive,inactive,inactive,inactive,inactive,68.6 µM (active),inactive,inactive,inactive,inactive,10 µM (active),31.7 µM (active),inactive,inactive,,
CCCCN(CCCCO)N=O,inactive,inactive,inactive,inactive,inactive,inactive,inactive,inactive,inactive,inactive,inactive,inactive,,,,
Clc1cccc(N2CCNCC2)c1,inactive,inactive,inactive,inactive,inactive,inactive,inactive,inactive,inactive,5.49 µM (active),inactive,,inactive,inactive,inactive,
[As]#[In],inactive,inactive,inactive,inactive,inactive,inactive,inactive,inactive,inactive,inactive,inactive,inactive,inactive,inactive,,
N#Cc1ccncc1,inactive,inactive,inactive,inactive,inactive,inactive,inactive,inactive,inactive,inactive,inactive,inactive,inactive,inactive,inactive,
N#CC(Cl)(Cl)Cl,inactive,inactive,inactive,inactive,inactive,inactive,inactive,inactive,inactive,69.2 µM (active),,inactive,inactive,,inactive,
CCOP(=S)(OCC)Oc1cc(-c2ccccc2)on1,inactive,inactive,inactive,inactive,inactive,24.3 µM (active),63.3 µM (active),,3.17 µM (active),35.6 µM (active),1.59 µM (active),3.17 µM (active),inactive,1.26 µM (active),0.502 µM (active),44.8 µM (active)
OCCBr,inactive,inactive,inactive,inactive,inactive,inactive,inactive,inactive,inactive,,inactive,,inactive,inactive,inactive,
CCCCC(=O)Cl,inactive,inactive,inactive,inactive,inactive,inactive,inactive,inactive,inactive,,,,inactive,,inactive,inactive
CC(N)=S,inactive,inactive,inactive,inactive,inactive,inactive,inactive,inactive,inactive,inactive,71 µM (active),,inactive,inactive,,
CNC(=O)Oc1cccc(C(C)C)c1,inactive,inactive,inactive,inactive,inactive,,,,,,,,inactive,,,
CSc1ccc(C(=O)C(C)(C)N2CCOCC2)cc1,inactive,inactive,inactive,inactive,inactive,,inactive,inactive,inactive,2.52 µM (active),1.12 µM (active),,,2 µM (active),20 µM (active),inactive
COc1cccc(C(=O)NN(C(=O)c2cc(C)cc(C)c2)C(C)(C)C)c1C,inactive,inactive,61.1 µM (active),inactive,,inactive,inactive,inactive,inactive,39.9 µM (active),,inactive,inactive,0.71 µM (active),17.8 µM (active),inactive
CCOC(=O)C(c1c(O)c2ccccc2oc1=O)c1c(O)c2ccccc2oc1=O,inactive,inactive,inactive,inactive,inactive,,inactive,inactive,inactive,inactive,inactive,,inactive,inactive,2.75 µM (active),inactive
CCOC(=O)N(C)C(=O)CSP(=S)(OCC)OCC,inactive,inactive,inactive,inactive,inactive,30.6 µM (active),,inactive,inactive,28.3 µM (active),,3.17 µM (active),inactive,2.24 µM (active),0.71 µM (active),inactive
C=CCC1=C(C)[C@@H](OC(=O)[C@@H]2[C@@H](C=C(C)C)C2(C)C)CC1=O,61.1 µM (active),inactive,43.3 µM (active),,,9.69 µM (active),inactive,inactive,inactive,35.6 µM (active),6.33 µM (active),28.3 µM (active),21.9 µM (active),,12.6 µM (active),inactive
O=c1oc2ccccc2c(O)c1C1CCCc2ccccc21 (stereo unspecified),inactive,inactive,inactive,inactive,inactive,,inactive,inactive,inactive,inactive,,inactive,inactive,31.7 µM (active),3.99 µM (active),inactive
